In the library only some 2.3% were active in any assay of this set; here they are far more common.
GLD-1 TGE inh: GLD-1-TGE RNA interaction inhibition (C. elegans). Q17339. purified GLD-1 + fluorescein TGE RNA, fluorescence polarization. inhibition, % at 5.96 µM. hit rate 0.44% among 320,000. AID 2280;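 active = percent inhibition above a per-plate cutoff, the plate mean of test compounds plus 3 SD, cut at about 30% in these data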
Target sequence (Q17339 whole entry, looked up): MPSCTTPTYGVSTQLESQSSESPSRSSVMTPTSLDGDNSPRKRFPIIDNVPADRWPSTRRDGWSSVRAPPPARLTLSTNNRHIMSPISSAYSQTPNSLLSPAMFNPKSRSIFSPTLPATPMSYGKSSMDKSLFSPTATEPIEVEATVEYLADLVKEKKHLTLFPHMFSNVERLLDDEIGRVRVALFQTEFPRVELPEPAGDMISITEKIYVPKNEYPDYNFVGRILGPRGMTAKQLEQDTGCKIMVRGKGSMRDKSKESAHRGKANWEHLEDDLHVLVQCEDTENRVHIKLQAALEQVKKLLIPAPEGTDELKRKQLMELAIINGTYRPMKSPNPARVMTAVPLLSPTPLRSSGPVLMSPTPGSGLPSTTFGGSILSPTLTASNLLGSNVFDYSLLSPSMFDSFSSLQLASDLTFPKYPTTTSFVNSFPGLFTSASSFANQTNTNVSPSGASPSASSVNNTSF
MCL1-BIM inh: inhibitors of human MCL1 binding to BIM-BH3 peptide | Q07820 | GST-MCL1 / FITC-Bim-BH3 fluorescence polarization | inhibition, % at 10.9 µM | hit rate 0.68% among 320,000;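 active = inhibition above the mean inhibition of all tested compounds plus 3 SD, set per campaign, cut at about 40% in these data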;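 also: higher means more loss of mP so more displacement of Bim peptide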
Target sequence (Q07820 whole entry, looked up): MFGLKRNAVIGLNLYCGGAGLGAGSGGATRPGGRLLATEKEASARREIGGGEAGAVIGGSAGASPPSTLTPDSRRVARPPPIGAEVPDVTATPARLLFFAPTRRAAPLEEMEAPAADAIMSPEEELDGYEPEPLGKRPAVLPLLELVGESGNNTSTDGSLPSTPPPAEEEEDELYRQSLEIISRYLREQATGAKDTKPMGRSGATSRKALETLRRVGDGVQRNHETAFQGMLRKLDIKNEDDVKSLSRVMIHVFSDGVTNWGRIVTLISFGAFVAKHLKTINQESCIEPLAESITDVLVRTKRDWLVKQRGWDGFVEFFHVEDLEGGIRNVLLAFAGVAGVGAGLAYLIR
Mcl-1 Bim block: inhibitors of Bim-Mcl-1 interaction, human. hit rate 0.1% among 190,000. inhibition, % at 10 µM. Q07820. Bead-based flow cytometry, Bim peptide-Mcl-1 binding; in the data active = inhibition above about 40%
Mcl1 Bid PPI: Mcl-1/Bid interaction inhibition; hit rate 0.97% among 220,000; TR-FRET Mcl-1/Bid-Dy647 peptide binding, 1536-well; AID 1021; Q07820; inhibition, % at 21.7 µM;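 active = compounds that cut the binding signal by more than half at the single screening dose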;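 also: His-tagged Mcl-1 with europium anti-His antibody binding Bid BH3 peptide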
Mcl1 Noxa PPI: disrupts binding of human Mcl-1 to Noxa peptide | AID 1022 | hit rate 1.5% among 220,000 | TR-FRET Mcl-1/Noxa peptide binding, 2 h | inhibition, % at 21.7 µM;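 active = compounds that cut the protein-peptide binding signal by more than 50% relative to plate controls in a single-dose test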;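 also: His-tagged Mcl-1 with rhodamine Noxa BH3 peptide and terbium anti-His antibody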
BCLXL inh: inhibitors of human Bcl-xL | Q07817 | GST-Bcl-xL / FITC-Bim BH3 peptide fluorescence polarization | inhibition, % at 10.9 µM | hit rate 0.7% among 320,000 | AID 2129;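 active = inhibition above the mean of all tested compounds plus 3 SD, cutoff set per campaign, cut at about 30% in these data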;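 also: inhibitors lower millipolarization by displacing the labeled peptide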
Bcl-xL conf: counter-screen for MCL1 inhibitors: confirmation of human Bcl-xL inhibitors; inhibition, % at 10.9 µM; hit rate 54% among 1,700; shares compounds with MCL1-BIM inh; GST-Bcl-xL / FITC-Bim BH3 peptide FP binding;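 active = inhibition above a cutoff equal to the mean inhibition of all tested compounds plus 3 SD, cut at about 30% in these data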
MCL1 inh confirm: MCL1-BIM-BH3 interaction inhibition, confirmation. shares compounds with MCL1-BIM inh. GST-MCL1 / FITC-Bim-BH3 fluorescence polarization. inhibition, % at 10.9 µM. hit rate 61% among 1,700;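 active = inhibition above the average of all tested compounds plus 3 SD, cut at about 40% in these data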
Of the large screens only hits and unclear results are named; the others gave an inactive call (follow-up assays come after a bar, where shown).

COc1ccccc1NC(=O)Cn1nnc(-c2ccccc2NC(=O)c2cccs2)n1	none
O=C(CCO)c1ccc(O)cc1	MCL1-BIM inh 75.5, Mcl1 Noxa PPI 77.9 | Bcl-xL conf 36.7 | MCL1 inh confirm 79.6
CCC(C)C(NC(=O)C1CCC(C)CC1)C(=O)Nc1ccc(OC)cc1 (stereo not given)	none (no result: Mcl-1 Bim block, Mcl1 Bid PPI, Mcl1 Noxa PPI)
COc1ccccc1NC(=O)c1ccc(COc2ccc3c(c2)CCC3)cc1	none
CCC(C)[C@H](NC(=O)C1CC(=O)N(c2ccc3c(c2)OCO3)C1)C(=O)NC1CCCCC1 (stereo not given in full)	GLD-1 TGE inh 38, MCL1-BIM inh 60, BCLXL inh 54 (no result: Mcl-1 Bim block, Mcl1 Bid PPI, Mcl1 Noxa PPI) | Bcl-xL conf 60 | MCL1 inh confirm 78
O=C(c1nc2ccc(Cl)cn2c1CN1CCCC1)N1CCc2ccccc2C1	GLD-1 TGE inh 37, MCL1-BIM inh 67, BCLXL inh 57 (no result: Mcl-1 Bim block, Mcl1 Bid PPI, Mcl1 Noxa PPI) | Bcl-xL conf 63 | MCL1 inh confirm 87
Nc1ccc(Sc2cc(Cl)nc(N)n2)cc1	none
Cc1nnsc1C(=O)N1CCC(CO)(Cc2ccccc2Cl)CC1	none (no result: Mcl-1 Bim block)
CC1(C)CC(=O)C(C=Nc2ccc(C(=O)c3ccccc3)cc2N=CC2=C(O)CC(C)(C)CC2=O)=C(O)C1	GLD-1 TGE inh 104, MCL1-BIM inh 80, BCLXL inh 67 | Bcl-xL conf inactive | MCL1 inh confirm inactive
C=CCOc1ccc(C2C(C(=O)c3cccs3)=C(O)C(=O)N2c2nnc(C)s2)cc1 (stereo not given)	GLD-1 TGE inh 74, MCL1-BIM inh 100, BCLXL inh 100 (no result: Mcl-1 Bim block, Mcl1 Bid PPI, Mcl1 Noxa PPI) | Bcl-xL conf 90 | MCL1 inh confirm 115
O=C1/C(=C/c2ccco2)Oc2c1ccc(O)c2CN1CCCCC1	GLD-1 TGE inh 34, MCL1-BIM inh 128, Mcl1 Noxa PPI 54, BCLXL inh 79 | Bcl-xL conf 132 | MCL1 inh confirm 148
C=CCn1c(=O)[nH]c2nc3cc(N=CN(C)C)c(C)cc3nc2c1=O	GLD-1 TGE inh 181, MCL1-BIM inh active, BCLXL inh active (no result: Mcl-1 Bim block) | Bcl-xL conf 186 | MCL1 inh confirm active
CC(=O)c1c(Cl)nc2cccc3c2c1-c1ccccc1C3=O	MCL1-BIM inh 59, BCLXL inh 54 (no result: Mcl-1 Bim block, Mcl1 Bid PPI, Mcl1 Noxa PPI) | Bcl-xL conf 40 | MCL1 inh confirm inactive
O=S(=O)(NCC(c1ccc2c(c1)OCO2)N1CCOCC1)c1ccc(Br)cc1 (stereo not given)	none (no result: Mcl-1 Bim block, Mcl1 Bid PPI, Mcl1 Noxa PPI)
Cc1cccc(NC(=O)CNC(=O)CCc2nc3sc4c(c3c(=O)[nH]2)CCCC4)c1C	MCL1-BIM inh 43 (no result: Mcl-1 Bim block, Mcl1 Bid PPI, Mcl1 Noxa PPI) | Bcl-xL conf 34 | MCL1 inh confirm 67
Cc1cc(C=C2C(=O)c3ccccc3C2=O)c(C)n1C	MCL1-BIM inh 71, BCLXL inh 51 | Bcl-xL conf 34 | MCL1 inh confirm 55
Cn1c(NCCc2ccccc2)cc(=O)n(C)c1=O	none
CC(=O)Nc1ccc(S(=O)(=O)N(C#N)c2nc(C)cc(C)n2)cc1	none (no result: Mcl-1 Bim block, Mcl1 Bid PPI, Mcl1 Noxa PPI)
O=C(CSc1ccc2c(c1)OCCO2)Nc1ncccc1O	none (no result: Mcl-1 Bim block, Mcl1 Bid PPI, Mcl1 Noxa PPI)
O=C(CCn1c(=O)oc2ccc(Cl)cc21)NCCCN1CCOCC1	none (no result: Mcl-1 Bim block, Mcl1 Bid PPI, Mcl1 Noxa PPI)
Nc1ccc(Nc2ccccc2)c(S(=O)(=O)O)c1	MCL1-BIM inh 42 (no result: Mcl-1 Bim block) | Bcl-xL conf 48 | MCL1 inh confirm 78
CN1CCN(C(=O)c2cnn3c(C(F)(F)F)cc(-c4cccs4)nc23)CC1	none
Cc1ccc(Sc2cc(C(=O)NCCCN(C)C)c3ccccc3n2)cc1	GLD-1 TGE inh 69, MCL1-BIM inh 86, BCLXL inh 78 (no result: Mcl-1 Bim block, Mcl1 Bid PPI, Mcl1 Noxa PPI) | Bcl-xL conf inactive | MCL1 inh confirm inactive
O=Cc1c(Sc2ccccn2)nc2ccccn2c1=O	MCL1-BIM inh 63, BCLXL inh 53 | Bcl-xL conf inactive | MCL1 inh confirm inactive
Cc1cc(C)cc(C(=O)N2CCN(c3ccccn3)CC2)c1	none
CC(C)OC(=O)c1c2c(n3ccccc13)C(=O)c1ccccc1C2=O	MCL1-BIM inh 122, BCLXL inh 89 | Bcl-xL conf 136 | MCL1 inh confirm 151
Cc1c(Br)c([N+](=O)[O-])nn1CC(=O)N(C)Cc1ccccc1	none
CC(C)(C)C(=O)c1sc2nc(-c3cccs3)cc(C(F)(F)F)c2c1N	none
CC1(C)CC(=O)C(C=Nc2cccnc2)=C(O)C1	none
COC(=O)c1cc2n3ccccc3c(C)c(-c3ccccc3)c-2c1C(=O)OC	GLD-1 TGE inh 86, MCL1-BIM inh 119, BCLXL inh 110 | Bcl-xL conf 111 | MCL1 inh confirm 140
CC(=O)Nc1ccc(Nc2c3c4c(cccc4n(C)c2=O)C(=O)c2ccccc2-3)cc1	GLD-1 TGE inh 169, MCL1-BIM inh active, BCLXL inh active | Bcl-xL conf 181 | MCL1 inh confirm active
Cc1cc(-c2nc3c4c5c(sc4[nH]c(=O)n3n2)CCC5)c(C)o1	MCL1-BIM inh 75.6, Mcl1 Bid PPI 73.1, Mcl1 Noxa PPI 101.1 | Bcl-xL conf inactive | MCL1 inh confirm 70.3
Cc1ccc(NC(=O)CCC(=O)c2cccs2)c(Br)c1	none (no result: Mcl-1 Bim block, Mcl1 Bid PPI, Mcl1 Noxa PPI)
O=C1/C(=C\c2cccnc2)Sc2ccccc21	none
COc1ccc2c(=O)c3c(=O)n(-c4ccccc4)c(-c4ccco4)nc3oc2c1	none
CCCCN(C(=O)c1cccc(-n2cccc2)c1)c1c(N)n(Cc2ccccc2)c(=O)[nH]c1=O	MCL1-BIM inh 78 (no result: Mcl-1 Bim block, Mcl1 Bid PPI, Mcl1 Noxa PPI) | Bcl-xL conf inactive | MCL1 inh confirm inactive
COc1ccc(CCNc2nc3ccccc3n3nnnc23)cc1OC	MCL1-BIM inh 55, BCLXL inh 54 | Bcl-xL conf inactive | MCL1 inh confirm inactive
COc1cccc(CC(=O)NC2CCCN(Cc3ccccc3F)C2)c1 (stereo not given)	none (no result: Mcl-1 Bim block, Mcl1 Bid PPI, Mcl1 Noxa PPI)
CCCCc1ccc(NC(=O)Nc2cc(C)nn2C)cc1	MCL1-BIM inh 68 (no result: Mcl-1 Bim block, Mcl1 Bid PPI, Mcl1 Noxa PPI) | Bcl-xL conf inactive | MCL1 inh confirm inactive
CN1C(=O)c2ccccc2NC(=O)[C@]12O[C@@H]2c1cccc(O)c1	MCL1-BIM inh 65, BCLXL inh 62 (no result: Mcl-1 Bim block) | Bcl-xL conf 56 | MCL1 inh confirm 69
Cc1c(CC(=O)O)c(=O)oc2cc(OCc3ccc(Cl)cc3)ccc12	none (no result: Mcl-1 Bim block, Mcl1 Bid PPI, Mcl1 Noxa PPI)
Cc1cc(C2(O)C(=O)Nc3ccccc32)ccc1F (stereo not given)	MCL1-BIM inh 79 (no result: Mcl-1 Bim block, Mcl1 Bid PPI, Mcl1 Noxa PPI) | Bcl-xL conf inactive | MCL1 inh confirm inactive

Compound activity as filed in PubChem BioAssay.
